The list is not random: actives were taken first. Their share in the collection is about 19%.
TDP1 cell CPT = growth inhibition of DT40 Tdp1-/-;hTDP1 cells with camptothecin (screen for TDP1 inhibitors); chicken DT40 Tdp1-/-;hTDP1 cells + 20 nM CPT, ATP luminescence, 48 h; Potency, µM (highest dose often 46.2 µM), inactives show at the highest dose activity change, negative = growth inhibition, actives largely listed as inhibitors; 420,000 tested, 12% active; further: nearly all actives have a fitted effect of over 55% in size
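Chicken DT40 Tdp1-/- cells stably complemented with human TDP1 were seeded at 400 cells/well in medium containing 20 nM camptothecin, exposed to pin-transferred compounds, and grown at 37 °C for at least 48 hr. Viability was read as ATP luminescence.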
HT1080NT lethal = kills 2HG-producing HT-1080-NT fibrosarcoma cells. Potency, µM (highest dose often 46.1 µM), without a hit: top-dose activity, negative = less viability, usual class: cytotoxic. AID 686970. 360,000 tested, 1.6% active. HT-1080-NT fibrosarcoma viability, CellTiter-Glo ATP luminescence, 48 h;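 further: NT is the 2HG producing partner of a matched IDH1 knockdown line; 0% = DMSO-treated cells and -100% = media-only wells without cells; nearly all actives have a fitted effect of over 55% in size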
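HT-1080-NT fibrosarcoma cells (2HG-overproducing), 750 cells/well in RPMI with 5% FBS, dosed after 2 h and incubated 48 h at 37C. CellTiter-Glo luminescence normalized to DMSO and no-cell wells; concentration-response curves fitted and classed.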
KB-V1 MDR tox = KB-V1 MDR subline cytotoxicity. KB-V1 MDR cells viability, CellTiter-Glo, 72 h. Potency, µM (titrated, usually from 46.1 µM), usual class: cytotoxic. 400,000 tested, 3.4% active; further: nearly all actives have a fitted effect of over 60% in size
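Cells of the MDR subline KB-V1 are plated, dosed with compound at multiple concentrations, and incubated 72 h at 37 degrees C; CellTiter-Glo is then added and luminescence read after 10 min.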
KB-3-1 cytotox = kills parental KB-3-1 adenocarcinoma cells | KB-3-1 viability, CellTiter-Glo ATP luminescence, 72 h | Potency, µM (titrated, usually from 46.1 µM), usual class: cytotoxic | 400,000 tested, 1.4% active | AID 1347075; further: nearly all actives have a fitted effect of over 60% in size
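Using CellTiter-Glo luminescence, growth of non-resistant KB-3-1 adenocarcinoma cells is assessed 72 h after pin-tool compound addition at 37 °C. Normalized responses across the concentration series yield fitted curves.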
TDP1 cell noCPT = qHTS for Inhibitors of human tyrosyl-DNA phosphodiesterase 1 (TDP1): qHTS in cells in absence of CPT. DT40 Tdp1-/- hTDP1 cells, no CPT, ATP luminescence, 48 h. Potency, µM (highest dose often 46.2 µM), inactives show top-dose activity change, negative = growth inhibition, most hits filed as inhibitors. 420,000 tested, 15% active. AID 686978, 2013; further: nearly all actives have a fitted effect of over 55% in size
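A cellular qHTS used chicken DT40 cells lacking endogenous Tdp1 but carrying stably transfected human TDP1. Compounds were applied without camptothecin, and cell growth kinetics were judged by ATP-dependent luminescence after ≥48 hr.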
HT1080 IDH1KD tx = toxicity to HT-1080 IDH1 knockdown cells (counter line) | HT-1080 IDH1 knockdown viability, ATP luminescence, 48 h | Potency, µM (titrated, usually from 46.1 µM), inactives show top-dose activity, negative = toxicity, most hits filed as cytotoxic | 360,000 tested, 2% active | AID 686971;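 further: 0% = DMSO wells and -100% = cell-free medium wells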
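CellTiter-Glo luminescence after 48 h compound exposure at 37 degrees C of IDH1-knockdown HT-1080 cells in 5% FBS RPMI. %Activity scaled between DMSO wells and cell-free media wells, with curves fitted and assigned curve classes.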
Numbers without * were called inactive; i = inactive; ? = inconclusive; . = no result given; [ ] = dose if it differs, or a comment. The call rests on the fitted dose curve; in most records, active means well fitted curve in the direction sought with a large enough effect; inconclusive means small, poorly fitted or top-dose-only effect, or another doubt; inactive means no such curve, though single readings can be large; an effect the other way counts as inactive or inconclusive. Unless noted, on the % scale 0 is the no-effect control and ±100 the full control effect; potency means the concentration at half of the fitted maximal effect.

SMILES	TDP1 cell CPT	HT1080NT lethal	KB-V1 MDR tox	KB-3-1 cytotox	TDP1 cell noCPT	HT1080 IDH1KD tx
COc1ccc(C(=O)Cc2ccc(OC)c(OC)c2)c(OC)c1	?	-9%	13µM*	i	?	7%
COC(=O)C(NC(=O)CNS(=O)(=O)c1ccc(Br)cc1)c1ccccc1 (stereo unspecified)	?	-17%	i	i	?	0%
COc1ccc(-c2nc3c4ccccc4n(CC(=O)N4CCN(c5ccccc5F)CC4)c(=O)n3n2)cc1	?	.	i	i	?	.
CCOCCCNC(=O)c1cc2c(-c3ccc(Cl)cc3)nn(C)c2s1	?	-1%	i	i	?	?
CCCCCCCCCCCCN1[C@@H](CC(=O)O)c2cc(F)ccc2S1(=O)=O	?	-1%	?	i	3%	-11%
O=C(OCc1c(-c2ccccc2)ncc2ccccc12)c1ccc(Br)cc1	-25%	0%	i	?	13µM*	3%
CC(=O)Nc1ccc(NC(=O)c2c(-c3ccccc3)noc2C)cc1	-8%	.	i	i	-26%	.
CN(C(=O)c1ccc(NC(=O)Cc2ccc(NC(=O)C3CCN(C(=O)CCc4ccccc4)CC3)cc2)cc1)C1CCCC1	23µM*	-1%	i	i	21µM*	-5%
COc1cc(OC)cc(C(=O)Nc2ccc(-n3cnnn3)c(C)c2)c1	-24%	-7%	?	i	?	-3%
CC1CCC(NC(=O)c2[nH]c(C(F)(F)F)nc2-c2ccccc2)CC1 (stereo unspecified)	-19%	-3%	?	i	-26%	-5%
Cc1cccc(C(=O)NN/C=C/C(=O)c2ccccc2)c1	?	-14%	i	i	26µM*	-10%
O=C(CSc1ccc(Cl)cc1)Nc1cccc(-c2nc3ccccc3[nH]2)c1	9.2µM*	-26%	i	i	10µM*	?
CCc1c(C)c(C#N)c2nc3ccccc3n2c1NC	10%	-5%	i	i	-5%	-2%
Cc1ccc(S(=O)(=O)N(CC(=O)N/N=C/c2ccco2)c2cc(Cl)cc(Cl)c2)cc1	-26%	?	18µM*	i	-7%	?
COc1ccccc1C(=O)Nc1ccc(OCc2cc(=O)n3ccsc3n2)cc1	-22%	.	i	i	-16%	.
CC(=O)Nc1ccc(N(C(=O)Cc2cccs2)C(C(=O)NC2CCCC2)c2ccncc2)cc1 (stereo unspecified)	6%	13%	i	i	-26%	11%
Cc1ccc(SC[C@H](c2ccccc2)N2CCN(C)CCC2=O)cc1	-16%	0%	i	i	?	6%
CC(Oc1cccc(Br)c1)C(=O)NNC(=O)c1ccccn1 (stereo unspecified)	2.9µM*	?	?	?	2.3µM*	?
COCCOC(=O)c1[nH]c2c(c1C)C(=O)CC(c1cc(OC)c(OC)c(OC)c1)C2 (stereo unspecified)	3.7µM*	-19%	i	i	2.9µM*	-11%
COc1cc(OC)c(OC)cc1CN1CCc2nc(Nc3ccc4c(c3)OCCO4)ncc2C1	16µM*	.	i	i	?	.
COc1ccc(CNC(=O)Cn2ccc3cc(S(=O)(=O)N4CCCCC4)ccc32)cc1OC	?	.	i	i	?	.
S=C(NCc1ccc(Cl)cc1)Nc1ccccc1	?	-27%	i	i	21µM*	-11%
CCCNC(=O)c1cc2c(c(-c3cccc(-c4ccc(F)cc4)c3)n1)[C@@H](CCO)N(S(=O)C(C)(C)C)C2 (stereo partly specified)	?	?	?	i	?	?
CCCCNc1ccc(C(CC(N)=O)NC(=O)c2ccccc2)cc1[N+](=O)[O-] (stereo unspecified)	18µM*	-2%	i	i	15µM*	0%
CCOC(=O)c1cc2c(=O)n3ccccc3nc2n(CCCOC)c1=NC(=O)c1cc2ccccc2o1	23µM*	.	i	i	18µM*	.
SMILES	TDP1 cell CPT	HT1080NT lethal	KB-V1 MDR tox	KB-3-1 cytotox	TDP1 cell noCPT	HT1080 IDH1KD tx
Cn1c(=O)c2cc(NC(=O)NCc3ccc(F)cc3)ccc2n1C/C=C/c1ccccc1	8.2µM*	?	i	?	9.2µM*	?
COc1ccc2cc(Br)ccc2c1CC(=O)NC1CC(C)(C)NC(C)(C)C1	?	?	?	i	23µM*	16µM*
CN(C(=O)CSc1nc2ccccc2n1CC(=O)NCc1ccc(F)cc1)c1ccc(F)cc1	?	.	i	i	?	.
CCCOC(=O)c1ccc(NC(=O)CSC2=Nc3ccccc3C3CC=NN23)cc1 (stereo unspecified)	23µM*	-1%	i	i	?	-1%
CC(C)(C)c1ccc(OCC(=O)Nc2ccncc2)c(Br)c1	8.2µM*	-28%	?	?	7.3µM*	-26%
CCCCNCc1cc(OCC)c(OCC)cc1Br	-7%	-13%	?	i	?	0%
Cc1c(NC(=O)CN2CCN(C(c3ccccc3)c3ccccc3)CC2)c(=O)n(-c2ccccc2)n1C	7%	3%	?	i	-2%	5%
Cc1ccc(N2CCN(Cc3nnc(-c4ccc5c(c4)OCO5)o3)CC2)c(C)c1	?	.	i	i	23µM*	.
CC(C(=O)Nc1cccc(C#N)c1)n1nc(-c2ccccc2)c2c(c1=O)CCCC2 (stereo unspecified)	?	.	i	?	-24%	.
O=C(NCCc1c[nH]c2ccccc12)OC1CC2CC1[C@H]1CCCCN1C2=O (stereo partly specified)	-23%	1%	i	i	?	-2%
COc1ccc(-c2cc(C(=O)NCc3cn(C)nc3C)c3ccccc3n2)cc1OC	15µM*	-4%	?	i	?	7%
COc1ccc(C)cc1NC(=S)NC(C)c1ccc(OC)c(OC)c1 (stereo unspecified)	?	-8%	i	i	?	0%
Cn1c(COc2ccccc2)nnc1SCc1cc(=O)[nH]c2ccccc12	?	1%	i	i	?	3%
Cc1ccc(S(=O)(=O)Nc2cccc3c2O[C@H](CN(C)Cc2ccccc2)[C@@H](C)CN([C@H](C)CO)C3=O)cc1	?	19%	i	i	16µM*	-5%
COc1ccc(OC)c(NC(=O)c2cc3cc(C)ccc3n2C)c1	?	.	i	i	?	.
C/C(=N\NC(=O)C1CC1)c1ccc(OC(F)F)cc1	-1%	13%	13µM*	?	4%	1%
CC1CC(NC(=O)Cc2ccc(Br)cc2)CC(C)(C)C1 (stereo unspecified)	16µM*	?	?	i	?	?

Bioassay records from PubChem.
